Experimental data from PubChem BioAssay (Tox21).
Inconclusive results are not listed. Entries that show only a call come without a potency. Some compounds were tested as several samples or in several runs, with calls that do not always agree. Activity calls are given as the source filed them. Calls come from the whole dose curve; as a rule, active = well fitted activation curve with a large enough effect in the repeat runs; inconclusive = weak or mixed curves, or effect the other way; inactive = no such curve, though single readings can be large or run the other way.
Potency is the fitted concentration of half-maximal effect.

Test: qHTS assay to identify small molecule agonists of the estrogen related receptor signaling pathway with the pleiotropic PPARgamma coactivator (PGC) from Tox21 10K library (AID 1224842); note: nearly all actives have a fitted effect of over 15% in size
Conditions: PGC/ERR reporter cell line, luciferase ONE-Glo, 18 h; series mostly up to 92.4 µM
Text: National Center for Advancing Translational Sciences [NCATS] NIH Chemical Genomics Center [NCGC] U.S. Environmental Protection Agency [EPA] National Institutes of Environmental Health Sciences [NIEHS] National Toxicology Program [NTP] Assay overview: Estrogen related receptors (ERRs), the first orphan nuclear receptors discovered, play an important role in the control of cellular energy metabolism. ERRs are required for high-energy production in response to the environmental challenges. The pleiotropic PPARgamma coactivator (PGC) is a major partner of ERR and a key regulator in energy homeostasis. Together they have been implicated in the etiology of metabolic disorders such as Type 2 diabetes and metabolic syndrome. ERR-alpha was also identified as an adverse marker for breast cancer progression; ERR-alpha-positive tumors have a poor prognosis. To screen and to identify environmental compounds that perturb the PGC/ERR signaling pathways could provide valuable information for potential therapeutic or preventive measures in the treatment of metabolic disease. For identifying PGC/ERR agonists, PGC/ERR cell line (provided by NTP) has been used to screen Tox21 10K library.
Assay Protocol Summary: The PGC/ERR cells were dispensed at 2,000 cells/5 ul/well in 1536-well white plates using a Multidrop dispenser. After the assay plates were incubated at a 37 C/5% CO2 incubator for 6 hours, 23 nL of compounds dissolved in DMSO, positive and negative controls or DMSO only was transferred to the assay plate by a pin tool. The plates were incubated at 37 C for 18 hours. 4 ul/well of One-Glo reagent was added into the assay plates using a Flying Reagent Dispenser. After 30-minute incubation at room temperature, the luminescence intensity in the plates was measured using a ViewLux plate reader.
For `CCO[C@H]1O[C@@H]2OC3(C)CC[C@H]4[C@H](C)CC[C@@H]([C@H]1C)[C@@]24OO3`, the Potency was “inactive”. In the case of `N#Cc1ccc(Cl)cc1`, the Potency is reported as “inactive”. In the case of `CCBr`, the Potency is reported as “inactive”. With `O=S(=O)(O)C(F)(F)C(F)(F)C(F)(F)C(F)(F)F` the Potency was “inactive”. With `CCCCOC(=O)c1ccccc1C(=O)OCc1ccccc1` the Potency was “inactive”. In the case of `O=C1CN=C(c2ccccc2)c2cc(Cl)ccc2N1CC1CC1`, the Potency is reported as “inactive”. With `CCC(C)(NC(=O)c1cc(Cl)c(C)c(Cl)c1)C(=O)CCl` (stereo not given) the Potency was “inactive”. In the case of `CCOP(=S)(OCC)SCn1nnc2ccccc2c1=O`, the Potency is reported as “inactive”. In the case of `CCOC(=O)COc1cc(-c2nn(C)c(OC(F)F)c2Cl)c(F)cc1Cl`, the Potency is reported as “inactive”. For `Cn1sc(Cl)cc1=O`, the Potency was “inactive”. In the case of `COCCOCCO`, the Potency is reported as “inactive”. For `C=CC(C)=O`, the Potency was “inactive”. For `O=C(O)C1(c2ccc3c(c2)OC[C@H](Cc2ccc(-c4ccccc4)cc2)[C@H]3O)CCCC1`, the Potency was “inactive”. In the case of `CCCC(Cn1cncn1)c1ccc(Cl)cc1Cl` (stereo not given), the Potency is reported as “inactive”. With `[CH3][Sn]([CH3])([Cl])[Cl]` the Potency was “inactive”. In the case of `COc1ccc(-c2ccccc2)cc1NNC(=O)OC(C)C`, the Potency is reported as “inactive”. For `c1ccc(C2CC2)c(OCC2=NCCN2)c1`, the Potency was “inactive”. In the case of `O=C(NC(=O)c1c(F)cccc1F)Nc1ccc(OC(F)(F)C(F)OC(F)(F)F)c(Cl)c1` (stereo not given), the Potency is reported as “inactive”. In the case of `NC(=O)CI`, the Potency is reported as “inactive”. In the case of `COC(=O)C(Br)CBr` (stereo not given), the Potency is reported as “inactive”. For `O=C(O)C(F)(F)C(F)(F)C(F)(F)C(F)(F)C(F)(F)C(F)(F)C(F)(F)C(F)(F)C(F)(F)F`, the Potency was “inactive”. With `Cc1ccc2ccccc2c1` the Potency was “inactive”. For `O=C(CCl)c1ccc(Cl)cc1Cl`, the Potency was “inactive”. With `COP(=S)(Oc1cc(Cl)c(Br)cc1Cl)c1ccccc1` (stereo not given) the Potency was “inactive”. With `CO/C=C(/C(=O)OC)c1ccccc1COc1cccc(C(F)(F)F)n1` the Potency was “inactive”. For `CCCN(CCCl)c1c([N+](=O)[O-])cc(C(F)(F)F)cc1[N+](=O)[O-]`, the Potency was “inactive”. With `CC(Cl)Cl` the Potency was “inactive”. With `CC(C)N(C(=O)COc1nnc(C(F)(F)F)s1)c1ccc(F)cc1` the Potency was “inactive”. With `Cc1ccc(N)cc1C` the Potency was 3.47 µM (active). For `Brc1ccc(Oc2ccccc2)cc1`, the Potency was 885 nM (active) and inactive. For `C=CC(=O)OCCCCO`, the Potency was “inactive”. With `C=CC[C@]1(O)CC[C@H]2[C@@H]3CCC4=CC(=O)CCC4=C3C=C[C@@]21C` the Potency was “inactive”. In the case of `C=CCN1CC[C@]23c4c5ccc(O)c4O[C@H]2C(=O)CC[C@@]3(O)[C@H]1C5`, the Potency is reported as “inactive”. In the case of `CCCCc1c(C)nc(NCC)nc1OS(=O)(=O)N(C)C`, the Potency is reported as “inactive”. With `O=[N+]([O-])c1cc(C(F)(F)F)cc([N+](=O)[O-])c1Cl` the Potency was “inactive”. For `COP(=S)(OC)Oc1ccc([N+](=O)[O-])cc1Cl`, the Potency was “inactive”. In the case of `O=C(Nc1ccccc1)Nc1ccnc(Cl)c1`, the Potency is reported as “inactive”. In the case of `O=C(CBr)Nc1ccc(Cl)cc1C(=O)c1ccccc1F`, the Potency is reported as “inactive”. For `C/C(=C\c1ccccc1)[N+](=O)[O-]`, the Potency was “inactive”. With `CC(O)(CS(=O)(=O)c1ccc(F)cc1)C(=O)Nc1ccc(C#N)c(C(F)(F)F)c1` (stereo not given) the Potency was “inactive”.
